# According to the supplement of paper PMC4166925:
# ± gives the standard deviation of the averaged measurements. Over roughly 33,000 sequences, “E-score (dimensionless, -0.5 to 0.5)” has its median near -0.046; the highest 2% begin near 0.36. Only a selection was taken, and the highest values are over-represented in it overall.
# Tested on: T1, SpTbr T-box DNA-binding domain (GST fusion)
# T1 sequence: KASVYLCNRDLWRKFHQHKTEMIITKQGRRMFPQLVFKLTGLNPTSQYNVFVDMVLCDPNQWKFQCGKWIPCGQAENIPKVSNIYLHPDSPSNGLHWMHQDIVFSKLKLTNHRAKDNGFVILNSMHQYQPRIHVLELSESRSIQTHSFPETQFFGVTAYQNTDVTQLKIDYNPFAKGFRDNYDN
# Assay: PBM E-score of 8-mer (E-score (dimensionless, -0.5 to 0.5)); Tbr is Tbrain of the sea star Patiria miniata (Pm) or the sea urchin Strongylocentrotus purpuratus (Sp); higher = stronger binding preference
# Settings: the construct has about 5 more residues each side
# Method: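 Universal protein-binding microarray (Agilent AMADID 016060, 60-bp probes with a 35-bp variable region) incubated with 200 nM GST-fused Strongylocentrotus purpuratus Tbr T-box DNA-binding domain (residues 362-554) in PBS pH 7.5. Scored for every ungapped 8-mer (given with its reverse complement) as E-score (range -0.5 to 0.5; >0.45 counts as bound) and Z-score of median probe intensity. Two replicate arrays (datasets 1 and 2).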
# 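Further: protein at 200 nM in PBS on universal double-stranded arrays.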
row,Sequence,PBM E-score of 8-mer
1,GAGGACAC,0.155 ± 0.015
2,AACACCGA,0.228 ± 0.03
3,CGCACCTC,0.453 ± 0.016
4,TCGTGTCA,0.294 ± 0.0086
5,AAGTGTCT,0.292 ± 0.033
6,AACGCAAA,0.0563 ± 0.092
7,GCTGCGAC,0.137 ± 0.059
8,AATAGGTG,0.374 ± 0.03
9,AGTTAGCA,0.284 ± 0.045
10,CTCCAAAC,-0.0591 ± 0.11
11,TTGCCAAA,0.0607 ± 0.12
12,AGTTGCGA,0.3999 ± 0.00081
13,AATCGCAC,0.4074 ± 0.00091
14,ATGATAAC,0.092 ± 0.059
15,CGTTTTCC,-0.282 ± 0.054
16,ATCACCCG,0.12 ± 0.057
17,CTGCTAAA,0.0425 ± 0.15
18,AAGTGTAT,0.0229 ± 0.032
19,ATGAGAAC,-0.0381 ± 0.053
20,AACACCCG,0.404 ± 0.01
21,CCACTGCG,0.0281 ± 0.049
22,ATAGCACC,0.387 ± 0.011
23,AACTGTGA,0.376 ± 0.011
24,AACCTAAG,-0.133 ± 0.0067
25,TTGTCAAA,0.0897 ± 0.09
26,GCACCTCA,0.343 ± 0.02

row,Sequence,PBM E-score of 8-mer
1,AAGGCGTG,0.392 ± 0.037
2,CCTATGCG,0.00647 ± 0.019
3,TGTGATAA,0.377 ± 0.017
4,AGCACTTG,0.168 ± 0.018
5,AGGTGAGC,0.2602 ± 0.00092
6,CAGAGCGC,-0.00751 ± 0.044
7,TCGTGAAA,0.253 ± 0.054
8,CTGGTGAC,0.162 ± 0.074
9,CATGAATC,0.0324 ± 0.072
10,ATAGCCAT,-0.118 ± 0.018
11,ATTAGGAG,-0.247 ± 0.041
12,ACGTGTTA,0.431 ± 0.015
13,CGTTAACC,0.113 ± 0.07
14,ATAGGCTC,-0.167 ± 0.02
15,AGGTGAGG,0.4113 ± 0.0021
16,AGGCAGAT,-0.0669 ± 0.075
17,CCAACTCC,-0.0214 ± 0.0039
18,CCCCTAAG,-0.17 ± 0.067
19,CTGTGTTA,0.195 ± 0.079
20,AACGTTTC,-0.191 ± 0.019
21,CTTACCTA,-0.163 ± 0.054
22,CAGTGACA,0.329 ± 0.0062
23,CACCTCTA,0.416 ± 0.0043
24,AAACACCT,0.442 ± 0.015
25,CGCACCAG,0.242 ± 0.0071
26,ACACCCTC,0.402 ± 0.016

row,Sequence,PBM E-score of 8-mer
1,GGTGAACA,-0.0711 ± 0.04
2,ATGTGTGA,0.4838 ± 0.001
3,CTGTTAAC,0.312 ± 0.028
4,AGCGTGTC,0.152 ± 0.072
5,AACACCTT,0.479 ± 0.0049
6,TGAAACCA,-0.0205 ± 0.016
7,CACCTTTC,0.379 ± 0.024
8,CACACCTA,0.4806 ± 0.0011
9,CCTTACAC,0.3668 ± 0.0022
10,AAGGTGAA,0.187 ± 0.0077
11,CTTTTTTC,-0.0265 ± 0.039
12,CCGCAAAG,-0.233 ± 0.015
13,AGTTCGCC,0.0613 ± 0.039
14,GACCTTGA,-0.145 ± 0.019
15,CTCACTGC,0.0922 ± 0.076
16,ACACATAA,0.269 ± 0.016
17,CCGATAGG,0.00486 ± 0.048
18,AGAGGAGC,-0.0105 ± 0.083
19,ACGAAGCC,-0.00822 ± 0.065
20,ATAACACG,0.303 ± 0.033
21,CCGCAAGG,-0.0599 ± 0.044
22,GGCGTGAA,0.473 ± 0.0057
23,ACTTTTGA,-0.0941 ± 0.084
24,TATCTCAA,-0.0883 ± 0.013
25,ATGCATCA,0.0819 ± 0.023
26,ACCTGTCG,0.37 ± 0.011

row,Sequence,PBM E-score of 8-mer
1,AAAGCAAA,0.00628 ± 0.091
2,CAAAGGTC,-0.105 ± 0.028
3,AGGTGAAC,0.164 ± 0.025
4,CCCGATAA,0.0927 ± 0.11
5,ACTCTTCG,0.113 ± 0.071
6,AGAGGAGA,-0.116 ± 0.043
7,CTTCACAA,0.32 ± 0.0058
8,CCTAACCG,-0.163 ± 0.039
9,CCTGTCAC,0.3163 ± 0.0011
10,CAGTAACC,0.048 ± 0.029
11,AGTGCGAC,0.341 ± 0.024
12,AGCTGCCA,0.111 ± 0.099
13,CTCGCAAG,0.204 ± 0.032
14,AGGTGAGA,0.4826 ± 0.0046
15,AGTTTGAC,0.143 ± 0.018
16,ATGTGCCA,0.374 ± 0.01
17,GGGTGTTA,0.463 ± 0.0026
18,AAGTGCTG,0.246 ± 0.04
19,AGTCTTGG,-0.101 ± 0.011
20,CGAGATAC,-0.0218 ± 0.054
21,CTGGGACC,-0.174 ± 0.015
22,GTGTCAAC,0.4761 ± 0.0027
23,GGAGAACC,0.0265 ± 0.00056
24,CAGGGGTC,-0.231 ± 0.086
25,AGCACCGG,-0.0409 ± 0.027
26,AGTTGTCA,0.393 ± 0.016

row,Sequence,PBM E-score of 8-mer
1,CCCCTTCG,-0.137 ± 0.046
2,CACCAAGC,0.129 ± 0.017
3,CCAATAAG,-0.199 ± 0.0037
4,ATTCACGC,0.424 ± 0.0061
5,GAACACCA,0.104 ± 0.014
6,CGATACCC,-0.00698 ± 0.068
7,GACCACCC,-0.0294 ± 0.0021
8,AGGAGGTC,-0.269 ± 0.036
9,AGTGTCGG,0.36 ± 0.015
10,CCAAATAA,-0.267 ± 0.079
11,CCCGCACC,0.311 ± 0.036
12,CCGTGAAC,0.353 ± 0.0099
13,CCACCTGG,0.186 ± 0.029
14,AGTTAGAT,-0.191 ± 0.0088
15,CTGTCACC,0.396 ± 0.0078
16,AACCTCTA,-0.187 ± 0.065
17,ACTGTGAA,0.413 ± 0.0064
18,ACGCGAAA,0.138 ± 0.018
19,AGTCTACG,-0.209 ± 0.008
20,TACACATA,0.168 ± 0.022
21,GACCTGCC,0.0636 ± 0.012
22,GCGCGAGC,0.298 ± 0.053
23,GCGCGCGA,0.316 ± 0.041
24,AGCCAGAA,-0.268 ± 0.024
25,GGACCTCC,-0.327 ± 0.017
26,CGTCACAC,0.43 ± 0.011

row,Sequence,PBM E-score of 8-mer
1,AGATTCCG,-0.0246 ± 0.022
2,AGACCTCT,-0.281 ± 0.035
3,AAAGTGAG,0.217 ± 0.0053
4,CGCCGGCG,0.1618 ± 0.00064
5,AGTCACAG,0.0674 ± 0.028
6,AGACACTC,0.129 ± 0.029
7,CTCTCACC,0.38 ± 0.021
8,AATAGCAA,0.151 ± 0.019
9,GATGACAC,0.402 ± 0.0092
10,ATCACTTC,0.226 ± 0.033
11,CAAAGGTA,-0.0771 ± 0.04
12,GCAATCGC,0.212 ± 0.0066
13,CTAATGCA,0.038 ± 0.071
14,GCTTAGGA,-0.107 ± 0.059
15,ATATTAAT,-0.209 ± 0.078
16,CGTCTACA,0.0944 ± 0.046
17,GGTGACAA,0.459 ± 0.011
18,TCGTATCA,0.129 ± 0.031
19,GCCCCTGA,-0.091 ± 0.031
20,CGTAGGAA,-0.00351 ± 0.079
21,GCTCACAA,0.174 ± 0.018
22,CTTGTCAC,0.39 ± 0.013
23,ATCGCGCA,0.151 ± 0.015
24,ATAAGTCA,-0.102 ± 0.017
25,ATCCAATG,-0.108 ± 0.019
26,ATGATCAC,0.1861 ± 0.0015

row,Sequence,PBM E-score of 8-mer
1,GCCACCTA,0.285 ± 0.036
2,GCGGTGTA,-0.122 ± 0.012
3,CGCACTTA,0.329 ± 0.0023
4,CACCTCAG,0.376 ± 0.0075
5,ACCCATTC,-0.15 ± 0.062
6,ACCCTTGA,-0.0396 ± 0.029
7,CTCGGGAC,-0.118 ± 0.062
8,GAGTGTCC,0.0603 ± 0.01
9,TATTCGAA,-0.0307 ± 0.088
10,CTTAGCAC,0.364 ± 0.0057
11,AGAGGTGG,0.285 ± 0.031
12,CGCGTCAC,0.277 ± 0.039
13,GGTTCGGA,-0.2634 ± 0.0013
14,GCTGCCAA,0.0847 ± 0.029
15,ATTTGTGG,0.075 ± 0.012
16,GCAGGTCA,0.036 ± 0.077
17,ATCTCCGG,0.0811 ± 0.031
18,CCTTTTAG,0.0506 ± 0.044
19,GTGGAAAA,0.125 ± 0.036
20,GTCTTGGA,-0.322 ± 0.015
